Results reported in PubChem BioAssay AID1159580 (chemical genetic matrix, 2015).
Among all 5,500 compounds or so, about 2,000 (36%) were called active. Roughly 18% stayed inconclusive and do not appear here. Rule as the data show it: active = normalized growth mostly below about 0.91 (no sharp cut-off); inconclusive = no clear call, values can overlap the other calls; inactive = mostly above about 0.92. The list shows a part of the results.

Assay: chemical genetic growth profiling, strain panel (AID 1159580);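 also: tested at 20 µM; growth read once vehicle control cultures reached saturation at 30 °C; 1 = growth at the plate median or of vehicle wells; lower values mean less growth of the strain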
Conditions: growth OD

Measured: normalized growth

NC(N)=O
inactive: S. cerevisiae deletion strains, locus YJR075W, strain HOC1, hits give low values 1.02 | S. cerevisiae deletion strains, locus YKL009W, strain mrt4, hits give low values 1 | S. cerevisiae deletion strains, locus YKL068W, hits give low values 0.992 | S. cerevisiae deletion strains, locus YKL085W, strain MDH1 (second series), hits give low values 0.994 | S. cerevisiae deletion strains, locus YKL085W, strain MDH1, hits give low values 0.994 | S. cerevisiae deletion strains, locus YKL160W, strain elf1, hits give low values 1.02 | S. cerevisiae deletion strains, locus YKL190W, strain CNB1, hits give low values 1 | S. cerevisiae deletion strains, locus YKR001C, strain vps1, hits give low values 1 | S. cerevisiae deletion strains, locus YKR026C, strain gcn3, hits give low values 1.01 | S. cerevisiae deletion strains, locus YKR091W, strain srl3, hits give low values 1 | S. cerevisiae deletion strains, locus YLL001W, strain dnm1, hits give low values 1.01 | S. cerevisiae deletion strains, locus YLL026W, hits give low values 1.02 | S. cerevisiae deletion strains, locus YLL041C, strain sdh2, hits give low values 1.01 | S. cerevisiae deletion strains, locus YLR027C, strain aat2, hits give low values 1.02 | S. cerevisiae deletion strains, locus YLR039C, strain RIC1, hits give low values 1.05 | S. cerevisiae deletion strains, locus YLR058C, strain SHM2, hits give low values 0.99 | S. cerevisiae deletion strains, locus YLR102C, strain apc9, hits give low values 0.986 | S. cerevisiae deletion strains, locus YLR113W, strain HOG1, hits give low values 0.993 | S. cerevisiae deletion strains, locus YLR221C, strain rsa3, hits give low values 0.98 | S. cerevisiae deletion strains, locus YLR258W, strain gsy2, hits give low values 1 | S. cerevisiae deletion strains, locus YLR262C, strain YPT6 (second series), hits give low values 1.03 | S. cerevisiae deletion strains, locus YLR262C, strain YPT6, hits give low values 1.08 | S. cerevisiae deletion strains, locus YLR268W, strain sec22, hits give low values 1.02 | S. cerevisiae deletion strains, locus YLR320W, strain mms22, hits give low values 1 | S. cerevisiae deletion strains, locus YLR330W, strain CHS5, hits give low values 0.988 | S. cerevisiae deletion strains, locus YLR342W, strain FKS1 (second series), hits give low values 0.96 | S. cerevisiae deletion strains, locus YLR342W, strain FKS1, hits give low values 1.01 | S. cerevisiae deletion strains, locus YLR357W, strain rsc2, hits give low values 1.04 | S. cerevisiae deletion strains, locus YLR370C, strain arc18, hits give low values 1.02 | S. cerevisiae deletion strains, locus YLR371W, strain rom2, hits give low values 0.985 | S. cerevisiae deletion strains, locus YLR384C, strain iki3, hits give low values 1.01 | S. cerevisiae deletion strains, locus YLR418C, strain cdc73, hits give low values 1.01 | S. cerevisiae deletion strains, locus YML016C, strain PPZ1, hits give low values 0.999 | S. cerevisiae deletion strains, locus YML032C, strain rad52, hits give low values 1 | S. cerevisiae deletion strains, locus YML120C, strain ndi1, hits give low values 1.03 | S. cerevisiae deletion strains, locus YML124C, strain tub3, hits give low values 0.993 | S. cerevisiae deletion strains, locus YMR058W, strain fet3, hits give low values 1.02 | S. cerevisiae deletion strains, locus YMR078C, strain ctf18, hits give low values 0.992 | S. cerevisiae deletion strains, locus YMR125W, strain sto1, hits give low values 1 | S. cerevisiae deletion strains, locus YMR129W, hits give low values 1.01 | S. cerevisiae deletion strains, locus YMR205C, strain PFK2, hits give low values 1.02 | S. cerevisiae deletion strains, locus YMR223W, strain ubp8, hits give low values 0.992 | S. cerevisiae deletion strains, locus YMR231W, strain pep5, hits give low values 1 | S. cerevisiae deletion strains, locus YMR263W, strain SAP30, hits give low values 1.03 | S. cerevisiae deletion strains, locus YMR307W, strain GAS1, hits give low values 1.02 | S. cerevisiae deletion strains, locus YNL067W, strain RPL9B, hits give low values 1.05 | S. cerevisiae deletion strains, locus YNL071W, strain lat1, hits give low values 1.01 | S. cerevisiae deletion strains, locus YNL128W, strain TEP1, hits give low values 1.02 | S. cerevisiae deletion strains, locus YNL153C, strain GIM3, hits give low values 1.02 | S. cerevisiae deletion strains, locus YNL183C, strain NPR1, hits give low values 0.963 | S. cerevisiae deletion strains, locus YNL209W, strain ssb2, hits give low values 1.01 | S. cerevisiae deletion strains, locus YNL233W, strain BNI4, hits give low values 1 | S. cerevisiae deletion strains, locus YNL248C, strain rpa49, hits give low values 0.978 | S. cerevisiae deletion strains, locus YNL250W, strain rad50, hits give low values 0.991 | S. cerevisiae deletion strains, locus YNL271C, strain bni1, hits give low values 0.988 | S. cerevisiae deletion strains, locus YNL298W, strain CLA4, hits give low values 1 | S. cerevisiae deletion strains, locus YNL307C, strain MCK1, hits give low values 0.993 | S. cerevisiae deletion strains, locus YNL322C, strain KRE1 (second series), hits give low values 1.01 | S. cerevisiae deletion strains, locus YNL322C, strain KRE1, hits give low values 1 | S. cerevisiae deletion strains, locus YNR049C, strain mso1, hits give low values 1.02 | S. cerevisiae deletion strains, locus YNR052C, strain pop2, hits give low values 0.974 | S. cerevisiae deletion strains, locus YOL006C, strain TOP1, hits give low values 1.21 | S. cerevisiae deletion strains, locus YOL012C, strain htz1 1.36 | S. cerevisiae deletion strains, locus YOL147C, strain pex11, hits give low values 0.993 | S. cerevisiae deletion strains, locus YOR001W, strain rrp6, hits give low values 1.02 | S. cerevisiae deletion strains, locus YOR061W, strain CKA2, hits give low values 0.997 | S. cerevisiae deletion strains, locus YOR069W, strain VPS5, hits give low values 1.07 | S. cerevisiae deletion strains, locus YOR070C, strain gyp1, hits give low values 1.01 | S. cerevisiae deletion strains, locus YOR080W, strain dia2, hits give low values 1.02 | S. cerevisiae deletion strains, locus YOR083W, strain WHI5, hits give low values 1 | S. cerevisiae deletion strains, locus YOR106W, strain vam3, hits give low values 1.02 | S. cerevisiae deletion strains, locus YOR136W, strain idh2, hits give low values 0.993 | S. cerevisiae deletion strains, locus YOR144C, strain elg1, hits give low values 0.992 | S. cerevisiae deletion strains, locus YOR184W, strain ser1, hits give low values 0.992 | S. cerevisiae deletion strains, locus YOR231W, strain MKK1, hits give low values 0.993 | S. cerevisiae deletion strains, locus YOR265W, strain rbl2, hits give low values 1.02 | S. cerevisiae deletion strains, locus YOR270C, strain vph1, hits give low values 1.02 | S. cerevisiae deletion strains, locus YOR290C, strain snf2, hits give low values 0.992 | S. cerevisiae deletion strains, locus YOR316C, strain cot1, hits give low values 0.985 | S. cerevisiae deletion strains, locus YPL051W, strain arl3, hits give low values 1.01 | S. cerevisiae deletion strains, locus YPL055C, strain LGE1, hits give low values 1.07 | S. cerevisiae deletion strains, locus YPL078C, strain atp4, hits give low values 1.02 | S. cerevisiae deletion strains, locus YPL106C, strain sse1, hits give low values 0.987 | S. cerevisiae deletion strains, locus YPL240C, strain hsp82, hits give low values 1.01 | S. cerevisiae deletion strains, locus YPL241C, strain CIN2, hits give low values 1.07 | S. cerevisiae deletion strains, locus YPL256C, strain CLN2, hits give low values 1 | S. cerevisiae deletion strains, locus YPR119W, strain clb2, hits give low values 0.992 | S. cerevisiae deletion strains, locus YPR141C, strain kar3, hits give low values 1 | S. cerevisiae deletion strains, locus YPR163C, strain tif3, hits give low values 0.996 | S. cerevisiae deletion strains, locus YPR167C, strain met16, hits give low values 0.989 | S. cerevisiae deletion strains, strain wtn01, hits give low values 0.999 | S. cerevisiae strains, strain wild type, hits give low values 0.991
